Assay outcomes deposited in PubChem BioAssay by The Scripps Research Institute Molecular Screening Center.
Only some compounds are listed: those with a hit (about 3.5% of all), similar ones and a draw of the others.
FBW7 activator: human FBW7 E3 ligase activation, primary screen. AlphaScreen FBW7–phospho-cyclin E peptide binding, activator screen. Q969H0. hit rate 0.13% among 650,000. normalized activity (activation), % at 26.1 µM; in the data active = normalized activity above about 1.9%;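 note: purified mutant Fbw7 with reduced substrate affinity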
Target sequence (Q969H0 whole entry, looked up): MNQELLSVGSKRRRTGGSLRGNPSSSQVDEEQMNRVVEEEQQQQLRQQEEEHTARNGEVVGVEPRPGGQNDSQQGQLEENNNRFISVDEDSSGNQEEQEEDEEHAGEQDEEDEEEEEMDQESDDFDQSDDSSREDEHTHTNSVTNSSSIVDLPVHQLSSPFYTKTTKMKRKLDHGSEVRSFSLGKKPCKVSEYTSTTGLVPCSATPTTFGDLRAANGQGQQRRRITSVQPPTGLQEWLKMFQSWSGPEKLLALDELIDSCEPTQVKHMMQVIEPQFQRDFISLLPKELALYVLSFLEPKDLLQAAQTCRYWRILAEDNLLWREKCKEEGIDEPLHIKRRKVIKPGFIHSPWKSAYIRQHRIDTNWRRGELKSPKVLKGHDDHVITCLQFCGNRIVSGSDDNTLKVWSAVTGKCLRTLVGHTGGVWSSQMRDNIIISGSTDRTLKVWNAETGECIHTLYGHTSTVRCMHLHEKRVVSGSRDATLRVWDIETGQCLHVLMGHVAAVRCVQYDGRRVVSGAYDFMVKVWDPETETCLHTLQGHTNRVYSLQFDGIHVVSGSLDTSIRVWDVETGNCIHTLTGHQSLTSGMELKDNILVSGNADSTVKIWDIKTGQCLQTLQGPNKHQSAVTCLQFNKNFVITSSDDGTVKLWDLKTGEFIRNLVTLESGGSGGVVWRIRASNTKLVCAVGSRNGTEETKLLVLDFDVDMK
MITF primary: inhibitors of human MITF; O75030; AlphaScreen MITF homodimerization, bead proximity signal; inhibition, % at 2.6 µM; hit rate 0.91% among 650,000; in the data active = inhibition above about 50%
TEAD-YAP block: TEAD-YAP interaction inhibition; HEK-TIYL cells, TEAD-Gal4/YAP UAS-luciferase luminescence; inhibition, % at 9.12 µM; hit rate 1.4% among 640,000; AID 1259422; in the data active = inhibition above about 32%
GPR151 ag: activates the human receptor GPR151 | Q8TDV0 | PathHunter beta-arrestin GPR151 cells, luminescence | activation, % at 11.2 µM | hit rate 1% among 650,000 | AID 1508602; in the data active = activation above about 4.9%
Numbers stand for hits; n = inactive.

SMILES	FBW7 activator	MITF primary	TEAD-YAP block	GPR151 ag
Cc1cc(NC(=O)c2ccco2)n(-c2nc3ccccc3[nH]2)n1	n	n	n	n
COc1ccc(S(=O)(=O)N2c3ccc(F)cc3CCC2C)cc1 (centres undefined)	n	n	56	n
CC[n+]1c(/C=C2\Sc3cc(C)ccc3N2CCO)ccc2ccccc21	n	n	63.8	n
Cc1onc(-c2ccccc2Cl)c1C(=O)Nc1ccc(-c2nc3ccccc3[nH]2)cc1	n	n	33	n
CCc1ccc(C(=O)Nc2ccc(Br)cc2)cc1	n	n	n	n
CC(C)(CO)NC(=O)c1cc(COc2cccc(C(F)(F)F)c2)on1	n	n	n	n
O=C(CSc1nnnn1C1CC2CCC1C2)Nc1ccnc2ccccc12 (centres undefined)	n	n	61	n
O=C(NCc1cc2cc(Cl)ccc2[nH]1)C1CC(CCc2ccccc2)=NO1 (centres undefined)	n	n	n	n
O=C(/C=C/c1ccccc1)Nc1nc(-c2ccc(Cl)c(Cl)c2)cs1	n	n	n	n
CCOC(=O)c1c(NC(=O)CSc2nnc(CNC(=O)c3ccccc3F)n2-c2ccc(F)cc2)sc2c1CCCC2	n	n	n	n
C=C(C)c1cccc(C(C)(C)NC(=O)NNC(=O)c2cccnc2)c1	n	n	n	n
Cn1ccc(CC(=O)N2CCCC(c3ccn[nH]3)C2)c1 (centres undefined)	n	n	n	n
O=S(=O)(O)c1ccc(N/N=[N+](\[O-])c2ccccc2)cc1	n	n	n	n
COc1cc(/C=N/NC(N)=S)ccc1OCc1ccc(Cl)nc1	n	n	n	n
c1nc(N2CCOCC2)c2sc3nc(N4CCCCC4)c4c(c3c2n1)CCCC4	n	n	n	n
Cc1cc(NCCCN(C)C)n2c(nc3ccccc32)c1C#N	n	n	50	n
Cc1cccc(-c2nc(CCNS(=O)(=O)c3ccc4c(c3)OCCO4)cs2)c1	n	n	n	n
COc1ccc(CNc2c(-c3ccc(O)cc3O)nc3cnccn23)cc1	n	n	64.6	n
COC(=O)C(C)Oc1ccc2c(C)c(Cc3ccccc3)c(=O)oc2c1 (centres undefined)	n	n	n	n
O=C(c1ccc2cncc(-c3ccsc3)c2n1)N1CCC(O)CC1	n	n	61	n
CCOC(=O)c1c(N)sc(C(=O)Nc2ccc(C)c(Cl)c2)c1C	n	n	35	n
COc1ccc(C2CC(=O)c3c([nH]c(C(=O)OCCSC)c3C)C2)cc1 (centres undefined)	n	n	n	n
COc1cc(C(=O)Nc2ccc3c(c2)oc2ccccc23)cc(OC)c1OC	n	n	57	n
COc1cccc(C2/C(=C(\O)c3ccc(Cl)cc3)C(=O)C(=O)N2c2ccc(C)c(Br)c2)c1 (centres undefined)	n	n	n	n
O=C(O)c1ccccc1N1C(=O)C2CC=C(Cl)CC2C1=O (centres undefined)	n	n	n	n
SMILES	FBW7 activator	MITF primary	TEAD-YAP block	GPR151 ag
CCCCNC(=O)CSc1nc2sc(C(=O)OCC)c(C)c2c(=O)n1CCC1=CCCCC1	n	n	n	n
Cc1ccc(N=c2c([N+](=O)[O-])nn(-c3ccc4c(c3)OCCO4)n2O)c(Cl)c1	n	n	47	n
COc1cc(/C=C2/NC(=O)NC2=O)c(Br)cc1O	n	n	n	n
CC(C)c1cc(C(=O)NCc2ccco2)nn1-c1nc2ccccc2s1	n	n	78	n
CN(c1ccc(Br)cc1)S(=O)(=O)c1ccc2c(c1)oc(=O)n2C	n	n	34.0	n
CCc1ccc(OCC(=O)Nc2ccc(C(=O)OCCOC)cc2)cc1	n	n	n	n
COc1cc(/C=N/NC(=S)NC2CCS(=O)(=O)C2)ccc1O (centres undefined)	n	n	n	n
N#CS/C=C/C(=O)c1ccccc1	n	n	52	n
CCOc1ccccc1Nc1ncnc2c1c(-c1ccccc1)cn2-c1ccc(F)cc1	n	n	n	n
CCN(C(=O)CCl)c1cccc2ccccc12	n	n	67	n
O=C(Nc1nc(-c2ccccc2)cs1)c1ncn[nH]1	n	n	n	n
O=C(NN=C1CCCC1)c1n[nH]c2c1CCCC2	n	n	42	n
O=C1N[C@H](Cc2ccccc2)C(=O)N2CCN(C(=O)c3ccccc3)C[C@H]12	n	n	n	n
COc1cc(Nc2nc3c(NCCc4ccc(O)cc4)ncnc3n2C(C)C)cc(OC)c1OC	n	n	32	n
CC(=O)N1CCc2c(sc(NC(=O)CCc3ccccc3)c2C(N)=O)C1	n	n	51	n
COc1cccc(C2c3c(oc4ccc(C)cc4c3=O)C(=O)N2CCN2CCOCC2)c1 (centres undefined)	n	n	n	n
C=C1CC[C@H](O)C/C1=C/C=C1\CCCC2(C)C1CCC2C(C)CCCC(C)C (some centres undefined)	n	n	n	n
CN(C)c1ccc(/C=C2/SC(=Nc3ccccc3Cl)NC2=O)cc1	n	n	45.3	n
CCOC(=O)C1=CN(Cc2ccc(OC)cc2)C=C(C(=O)OCC)C1c1ccccc1OCc1ccccc1	2.2	n	n	n
CCCCOC(=O)COc1ccc2c(CCC)cc(=O)oc2c1	n	n	n	n
COc1cc([N+](=O)[O-])ccc1N/C=C/C(=O)c1cccs1	n	n	80	n
C/C=C/COC(=O)C1=C(C)NC(=O)NC1c1ccccc1Cl (centres undefined)	n	n	47	n
CC1CCCN(c2ncnc3c2cnn3-c2ccc(Cl)cc2)C1 (centres undefined)	n	n	94	n
O=C(CCSCCc1ccccn1)Nc1cccc([N+](=O)[O-])c1	n	n	n	n
CCOC(=O)c1ccc(NC(=O)c2cc([N+](=O)[O-])ccc2Cl)cc1	n	n	39	n
SMILES	FBW7 activator	MITF primary	TEAD-YAP block	GPR151 ag
CN(Cc1nc(-c2cccnc2)no1)S(=O)(=O)c1ccc(Br)cc1	n	n	n	n
CCCCOc1ccccc1NC(=O)C(F)(OC)C(F)(F)F (centres undefined)	n	n	36	n
NS(=O)(=O)c1ccc(N2CCN(S(=O)(=O)c3cccs3)CC2)c([N+](=O)[O-])c1	n	n	33.8	n
COc1ccnc(N2CCC(N(Cc3cccnc3)C(=O)c3ccco3)CC2)n1	n	n	n	n
COc1cccc(/C=N/NC(=O)C2COc3ccccc3O2)c1O (centres undefined)	n	69	n	n
Cc1ccc2c(c1)sc(=NC(=O)CCS(=O)(=O)c1ccccc1)n2C	n	n	n	n
O=C(Nc1ccc(-n2ncc3ccc(-c4nn[nH]n4)cc32)cc1)c1ccccc1	n	n	n	n
CC(=O)Oc1cc(N2CCOCC2)c(OC(C)=O)c2c1C(=O)c1ccccc1C2=O	n	n	64	n
